# PubChem BioAssay (NCI)
# Compounds without any hit were thinned out: in the full panel of roughly 83,000, 20% have a hit.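 How to read the values: 0–100, growth inhibition (40 = 60% inhibited); 0, no net growth; -100 to 0, cell death (-40 = 40% of starting cells died; -100 = all dead).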 Values without a mark were called inactive. Active and inactive are the calls of the source. The calls were made as follows: active = growth percent below 10; inactive = the rest.
# Tests used:
# Assay in all cases: NCI-60 one-dose screen, 48 h (100 = growth as untreated, 0 = no growth, -100 = all killed)
# Settings in all cases: 10 µM
# [1] = tested on: NCI-H23 lung
# [2] = tested on: NCI-H226 lung
# [3] = tested on: NCI-H322M lung
# [4] = tested on: HOP-62 NSCLC
# [5] = tested on: NCI-H460 lung
# [6] = tested on: NCI-H522 lung
# [7] = tested on: A549/ATCC NSCLC
# [8] = tested on: 786-0 renal
# [9] = tested on: COLO 205 colon
# [10] = tested on: DU-145 prostate
# [11] = tested on: K-562 leukemia
# [12] = tested on: MDA-MB-231 breast
# [13] = tested on: RXF 393 renal
# [14] = tested on: SF-268 CNS
# [15] = tested on: SF-295 CNS
# [16] = tested on: SF-539 CNS
# [17] = tested on: UACC-257 melanoma
# [18] = tested on: M14 melanoma
# [19] = tested on: HCT-15 colon
# [20] = tested on: MALME-3M melanoma
SMILES,growth [1],growth [2],growth [3],growth [4],growth [5],growth [6],growth [7],growth [8],growth [9],growth [10],growth [11],growth [12],growth [13] [%],growth [14],growth [15],growth [16],growth [17],growth [18],growth [19] [%],growth [20]
COc1ccc(/C(=C2\O[C@@H]([C@H]3COC(C)(C)O3)[C@H]3OC(C)(C)O[C@@H]23)c2cc(OC)c(OC)c(OC)c2)cc1O,72.3%,108%,34.8%,48.5%,79.4%,43.4%,84.2%,101%,121%,34.8%,24.3%,43.9%,81.9,36.3%,85.2%,9.85% (active),107%,7.95% (active),26.9,–
O=C(C[n+]1ccccc1)c1ccc2ccccc2c1,88.1%,96.4%,95.2%,89.1%,104%,103%,96.7%,87.6%,102%,87.9%,86.6%,95.2%,–,103%,88.2%,97.3%,92.6%,94%,109,92.4%
COc1ccc2nc3cc(Cl)ccc3c(NCCNCC(C)O)c2c1 (configuration not stated),42.8%,67.9%,25.8%,19%,0.055% (active),-56.5% (active),-3.68% (active),35.5%,8.35% (active),28.8%,2.47% (active),34.3%,–,36%,35.1%,26.2%,30.2%,43.3%,19.4,44.4%
CC(C)=CCc1ccc(O)c(=O)cc1C(C)C,12.9%,4.5% (active),10.5%,14.6%,5.04% (active),28.5%,9.13% (active),6.68% (active),26.7%,28.5%,11.1%,52.4%,12.7,13.7%,8.22% (active),20%,13.6%,-16.8% (active),38.1,–
COc1ccc2nc3ccccc3c(NCCNCC(C)O)c2c1 (configuration not stated),-2.17% (active),-4.19% (active),-3.32% (active),-13.6% (active),-10.8% (active),-26.5% (active),-36.4% (active),0.024% (active),-27.5% (active),9.52% (active),9.22% (active),-28.2% (active),–,8.57% (active),7.81% (active),6.66% (active),7.95% (active),11.3%,23.1,-13.7% (active)
Clc1ccc(/C=C2\CCCC3=C2N=C2SC=NN2C3c2ccc(Cl)cc2)cc1 (configuration not stated),94.8%,107%,96.2%,112%,97.2%,106%,88.6%,103%,113%,98.3%,102%,104%,105,99.2%,105%,106%,97.1%,94.9%,87.3,–
COc1ccc(-c2nc3ncccn3c2-c2nnc(-c3ccsc3C)o2)cc1,80.5%,61.6%,84.4%,23.8%,59.9%,53.6%,78.8%,90.9%,110%,88.3%,92.2%,80.6%,82.8,–,80.3%,86.4%,78.4%,107%,88.9,80.8%
CN(C)CC(O)c1ccc2cc(Br)c3ccccc3c2c1 (configuration not stated),80.1%,78.7%,72.7%,62.1%,37%,65.6%,57.1%,54%,-67.8% (active),70.7%,24.7%,16.8%,–,58.5%,75.6%,65.9%,99.2%,47.2%,53.7,97.1%
